# What was measured:
# Test in all cases: DAPPL (digital affinity profiling via proximity ligation, sequencing); 10 mM Tris-HCl pH 7.5, 50 mM NaCl, 1 mM DTT, 4% glycerol, room temperature, 30 min; GST-TFs on glutathione beads, 16-mer random dsDNA library, 0.1% formaldehyde crosslink after washing; high values mean tight binding
# [1] = biological target: T1, FLI1 (Homo sapiens, UniProt Q01543 1-452); conditions: protein: recombinant; tags: N-terminal GST; dsDNA, one strand shown
# T1 sequence: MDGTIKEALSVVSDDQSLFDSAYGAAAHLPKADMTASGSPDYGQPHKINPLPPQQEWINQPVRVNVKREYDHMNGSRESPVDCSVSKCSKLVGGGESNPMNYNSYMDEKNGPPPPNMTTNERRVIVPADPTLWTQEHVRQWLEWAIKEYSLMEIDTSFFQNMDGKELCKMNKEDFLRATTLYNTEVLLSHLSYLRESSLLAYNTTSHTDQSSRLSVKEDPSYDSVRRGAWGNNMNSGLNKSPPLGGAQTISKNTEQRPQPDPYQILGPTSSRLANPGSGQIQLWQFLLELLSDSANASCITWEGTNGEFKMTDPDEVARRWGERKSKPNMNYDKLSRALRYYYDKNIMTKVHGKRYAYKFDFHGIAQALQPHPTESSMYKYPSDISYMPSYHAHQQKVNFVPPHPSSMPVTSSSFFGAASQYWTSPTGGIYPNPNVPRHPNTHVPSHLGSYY
# Summary of the method: (§1)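 A tag-only sample was pooled with DNA-barcoded human transcription factors that had been expressed in yeast as GST fusions and captured on glutathione beads. The pools were incubated for 30 min at room temperature with 200 nmole of a random double-stranded 16-mer DNA library in Tris/NaCl/DTT/glycerol buffer, then washed, crosslinked with 0.1% formaldehyde, proximity-ligated (BsaI/T4 ligase, 1 h, 37 °C), PCR-amplified and sequenced on an Illumina NextSeq500. Binding signal is each hexamer's read frequency for a factor divided by its frequency for the tag-only sample.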
# [2] = biological target: T2, ELK1 (Homo sapiens, UniProt P19419 1-428); conditions: protein: recombinant; tags: N-terminal GST; dsDNA, one strand shown
# T2 sequence: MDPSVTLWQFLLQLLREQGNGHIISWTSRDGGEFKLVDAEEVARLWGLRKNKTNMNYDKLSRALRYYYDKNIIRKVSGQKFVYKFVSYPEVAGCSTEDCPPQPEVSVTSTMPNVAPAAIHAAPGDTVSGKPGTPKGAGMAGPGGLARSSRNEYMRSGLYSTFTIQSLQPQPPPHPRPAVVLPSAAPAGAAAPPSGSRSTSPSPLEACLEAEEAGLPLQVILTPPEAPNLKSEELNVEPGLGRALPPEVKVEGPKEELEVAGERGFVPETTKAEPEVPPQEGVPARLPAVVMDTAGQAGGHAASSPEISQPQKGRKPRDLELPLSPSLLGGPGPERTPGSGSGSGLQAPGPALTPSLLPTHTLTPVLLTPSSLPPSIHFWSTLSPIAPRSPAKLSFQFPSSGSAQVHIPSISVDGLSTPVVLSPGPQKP
# Summary of the method: as §1
# [3] = biological target: T3, GABPA (Homo sapiens, UniProt Q06546 1-454); conditions: protein: recombinant; tags: N-terminal GST; dsDNA, one strand shown
# T3 sequence: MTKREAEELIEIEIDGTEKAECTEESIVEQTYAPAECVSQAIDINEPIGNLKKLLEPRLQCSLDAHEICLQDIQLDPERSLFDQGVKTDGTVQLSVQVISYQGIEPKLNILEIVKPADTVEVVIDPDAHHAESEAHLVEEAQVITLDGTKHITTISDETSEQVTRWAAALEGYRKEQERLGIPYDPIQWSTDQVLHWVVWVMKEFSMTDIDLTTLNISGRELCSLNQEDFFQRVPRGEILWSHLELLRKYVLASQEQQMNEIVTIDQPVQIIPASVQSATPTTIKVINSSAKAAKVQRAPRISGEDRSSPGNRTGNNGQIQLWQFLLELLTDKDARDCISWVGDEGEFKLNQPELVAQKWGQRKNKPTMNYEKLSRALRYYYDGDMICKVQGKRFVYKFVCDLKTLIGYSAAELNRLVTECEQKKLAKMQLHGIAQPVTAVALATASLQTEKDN
# Summary of the method: as §1
# [4] = biological target: T4, ERG (Homo sapiens, UniProt P11308 1-479); conditions: protein: recombinant; tags: N-terminal GST; dsDNA, one strand shown
# T4 sequence: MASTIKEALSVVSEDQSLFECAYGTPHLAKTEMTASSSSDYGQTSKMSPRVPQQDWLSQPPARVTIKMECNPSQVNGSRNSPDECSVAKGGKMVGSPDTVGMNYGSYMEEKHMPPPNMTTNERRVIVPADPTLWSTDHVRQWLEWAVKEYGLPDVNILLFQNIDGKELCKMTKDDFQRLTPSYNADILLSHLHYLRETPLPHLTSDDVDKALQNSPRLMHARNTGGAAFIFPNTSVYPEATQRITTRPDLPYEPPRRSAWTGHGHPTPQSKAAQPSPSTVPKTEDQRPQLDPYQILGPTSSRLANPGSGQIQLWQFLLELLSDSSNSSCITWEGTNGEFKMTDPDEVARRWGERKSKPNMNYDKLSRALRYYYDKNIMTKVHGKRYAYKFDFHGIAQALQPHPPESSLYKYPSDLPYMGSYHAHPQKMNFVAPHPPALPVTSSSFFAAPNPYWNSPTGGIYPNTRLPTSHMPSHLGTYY
# Summary of the method: as §1
# [5] = biological target: ELF1 (Homo sapiens, UniProt P32519 1-619); conditions: protein: recombinant; tags: N-terminal GST; dsDNA, one strand shown
# ELF1, sequence (P32519 whole entry): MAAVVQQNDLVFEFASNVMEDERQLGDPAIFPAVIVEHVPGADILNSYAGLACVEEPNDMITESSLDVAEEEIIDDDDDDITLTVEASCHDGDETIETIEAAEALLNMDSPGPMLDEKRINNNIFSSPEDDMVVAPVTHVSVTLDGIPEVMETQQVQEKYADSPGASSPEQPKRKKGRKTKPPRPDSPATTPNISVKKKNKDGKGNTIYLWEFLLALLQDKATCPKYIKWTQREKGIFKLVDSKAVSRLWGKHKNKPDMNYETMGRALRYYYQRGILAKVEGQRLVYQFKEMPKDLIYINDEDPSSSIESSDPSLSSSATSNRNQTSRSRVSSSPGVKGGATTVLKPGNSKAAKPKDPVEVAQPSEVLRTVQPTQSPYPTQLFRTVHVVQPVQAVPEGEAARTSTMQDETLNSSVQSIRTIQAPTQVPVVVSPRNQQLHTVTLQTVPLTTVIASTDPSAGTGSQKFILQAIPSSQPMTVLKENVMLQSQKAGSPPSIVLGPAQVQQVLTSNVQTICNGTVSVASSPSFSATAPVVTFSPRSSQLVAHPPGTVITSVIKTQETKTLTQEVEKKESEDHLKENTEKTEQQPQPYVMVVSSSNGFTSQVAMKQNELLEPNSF
# Summary of the method: as §1
# [6] = biological target: T5, EHF (Homo sapiens, UniProt Q9NZC4 1-300); conditions: protein: recombinant; tags: N-terminal GST; dsDNA, one strand shown
# T5 sequence: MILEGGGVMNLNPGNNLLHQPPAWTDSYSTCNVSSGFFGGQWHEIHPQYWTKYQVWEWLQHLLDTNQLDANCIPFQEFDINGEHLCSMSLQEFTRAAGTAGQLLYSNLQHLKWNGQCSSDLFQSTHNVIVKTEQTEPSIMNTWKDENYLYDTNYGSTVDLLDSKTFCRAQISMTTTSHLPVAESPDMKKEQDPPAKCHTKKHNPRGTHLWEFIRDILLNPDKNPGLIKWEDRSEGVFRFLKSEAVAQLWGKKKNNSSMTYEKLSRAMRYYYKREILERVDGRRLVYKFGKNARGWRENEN
# Summary of the method: as §1
# [7] = biological target: SPI1 (Homo sapiens, UniProt P17947 1-270); conditions: protein: recombinant; tags: N-terminal GST; dsDNA, one strand shown
# Summary of the method: as §1
# [8] = biological target: SPIB (Homo sapiens, UniProt Q01892 1-262); conditions: protein: recombinant; tags: N-terminal GST; dsDNA, one strand shown
# SPIB, sequence (Q01892 whole entry): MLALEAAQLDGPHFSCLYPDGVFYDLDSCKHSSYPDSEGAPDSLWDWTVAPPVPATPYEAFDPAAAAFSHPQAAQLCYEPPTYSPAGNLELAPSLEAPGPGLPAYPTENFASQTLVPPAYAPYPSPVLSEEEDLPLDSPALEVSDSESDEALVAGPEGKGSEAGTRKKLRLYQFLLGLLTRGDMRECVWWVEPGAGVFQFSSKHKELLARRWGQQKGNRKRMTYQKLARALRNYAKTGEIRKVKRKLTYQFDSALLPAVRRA
# Summary of the method: as §1
# [9] = biological target: T6, ELK3 (Homo sapiens, UniProt P41970 1-407); conditions: protein: recombinant; tags: N-terminal GST; dsDNA, one strand shown
# T6 sequence: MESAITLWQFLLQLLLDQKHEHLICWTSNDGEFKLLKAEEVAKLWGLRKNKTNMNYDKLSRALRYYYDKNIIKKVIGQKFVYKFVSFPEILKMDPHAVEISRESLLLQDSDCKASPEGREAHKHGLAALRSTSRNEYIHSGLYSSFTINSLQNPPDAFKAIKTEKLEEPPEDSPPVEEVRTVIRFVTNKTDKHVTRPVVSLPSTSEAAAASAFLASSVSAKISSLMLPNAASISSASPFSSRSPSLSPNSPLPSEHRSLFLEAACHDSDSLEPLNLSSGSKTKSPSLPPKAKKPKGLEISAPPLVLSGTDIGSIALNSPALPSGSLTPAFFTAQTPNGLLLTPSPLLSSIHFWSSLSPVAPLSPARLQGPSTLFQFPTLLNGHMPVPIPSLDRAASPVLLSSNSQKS
# Summary of the method: as §1
# [10] = biological target: T7, FEV (Homo sapiens, UniProt Q99581 1-238); conditions: protein: recombinant; tags: N-terminal GST; dsDNA, one strand shown
# T7 sequence: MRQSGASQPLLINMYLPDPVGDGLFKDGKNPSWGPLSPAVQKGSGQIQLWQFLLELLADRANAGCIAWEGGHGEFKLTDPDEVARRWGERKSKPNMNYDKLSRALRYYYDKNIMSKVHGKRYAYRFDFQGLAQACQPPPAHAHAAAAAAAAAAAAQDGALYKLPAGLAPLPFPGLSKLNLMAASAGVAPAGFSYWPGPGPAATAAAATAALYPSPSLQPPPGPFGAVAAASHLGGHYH
# Summary of the method: as §1
# [11] = biological target: ETV5 (Homo sapiens, UniProt P41161 1-510); conditions: protein: recombinant; tags: N-terminal GST; dsDNA, one strand shown
# ETV5, sequence (P41161 whole entry): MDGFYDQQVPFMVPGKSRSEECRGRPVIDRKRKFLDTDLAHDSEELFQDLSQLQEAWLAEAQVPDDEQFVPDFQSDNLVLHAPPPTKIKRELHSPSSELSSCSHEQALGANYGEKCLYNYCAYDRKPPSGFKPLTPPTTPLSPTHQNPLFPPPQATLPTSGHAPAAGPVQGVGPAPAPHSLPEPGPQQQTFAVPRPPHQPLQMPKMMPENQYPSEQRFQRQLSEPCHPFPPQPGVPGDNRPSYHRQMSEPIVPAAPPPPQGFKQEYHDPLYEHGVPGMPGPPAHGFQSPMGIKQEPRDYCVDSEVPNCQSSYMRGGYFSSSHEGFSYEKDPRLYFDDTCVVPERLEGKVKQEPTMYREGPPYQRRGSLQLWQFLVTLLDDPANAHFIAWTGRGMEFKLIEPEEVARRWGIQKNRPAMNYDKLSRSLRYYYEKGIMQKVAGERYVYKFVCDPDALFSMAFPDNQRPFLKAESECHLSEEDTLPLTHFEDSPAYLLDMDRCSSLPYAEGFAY
# Summary of the method: as §1
# [12] = biological target: HSF1 (Homo sapiens, UniProt Q00613 1-529); conditions: protein: recombinant; tags: N-terminal GST; chain copies: 3; dsDNA, one strand shown
# HSF1, sequence (Q00613 whole entry): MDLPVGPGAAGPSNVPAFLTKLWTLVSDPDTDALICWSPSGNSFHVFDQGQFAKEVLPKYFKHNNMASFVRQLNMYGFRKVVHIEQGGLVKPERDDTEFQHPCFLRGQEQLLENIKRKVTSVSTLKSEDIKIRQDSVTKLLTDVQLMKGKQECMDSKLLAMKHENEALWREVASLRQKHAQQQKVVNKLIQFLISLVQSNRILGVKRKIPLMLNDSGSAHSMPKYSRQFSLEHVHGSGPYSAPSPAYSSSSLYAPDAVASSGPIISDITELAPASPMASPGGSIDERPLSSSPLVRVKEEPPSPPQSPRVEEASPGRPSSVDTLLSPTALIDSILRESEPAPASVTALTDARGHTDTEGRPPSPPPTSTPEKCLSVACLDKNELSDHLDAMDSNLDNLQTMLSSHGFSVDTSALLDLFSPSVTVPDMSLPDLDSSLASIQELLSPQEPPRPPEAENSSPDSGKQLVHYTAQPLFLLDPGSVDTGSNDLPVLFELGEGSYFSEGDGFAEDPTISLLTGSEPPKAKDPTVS
# Summary of the method: as §1
# [13] = biological target: T8, SPIC (Homo sapiens, UniProt Q8N5J4 1-248); conditions: protein: recombinant; tags: N-terminal GST; dsDNA, one strand shown
# T8 sequence: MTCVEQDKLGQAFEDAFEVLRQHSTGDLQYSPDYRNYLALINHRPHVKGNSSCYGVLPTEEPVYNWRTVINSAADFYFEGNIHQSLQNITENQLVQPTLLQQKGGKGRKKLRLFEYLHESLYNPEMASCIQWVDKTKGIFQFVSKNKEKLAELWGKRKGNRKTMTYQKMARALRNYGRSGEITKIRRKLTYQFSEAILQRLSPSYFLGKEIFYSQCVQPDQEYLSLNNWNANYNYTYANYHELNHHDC
# Summary of the method: as §1
# [14] = biological target: ELF4 (Homo sapiens, UniProt Q99607 1-663); conditions: protein: recombinant; tags: N-terminal GST; dsDNA, one strand shown
# ELF4, sequence (Q99607 whole entry): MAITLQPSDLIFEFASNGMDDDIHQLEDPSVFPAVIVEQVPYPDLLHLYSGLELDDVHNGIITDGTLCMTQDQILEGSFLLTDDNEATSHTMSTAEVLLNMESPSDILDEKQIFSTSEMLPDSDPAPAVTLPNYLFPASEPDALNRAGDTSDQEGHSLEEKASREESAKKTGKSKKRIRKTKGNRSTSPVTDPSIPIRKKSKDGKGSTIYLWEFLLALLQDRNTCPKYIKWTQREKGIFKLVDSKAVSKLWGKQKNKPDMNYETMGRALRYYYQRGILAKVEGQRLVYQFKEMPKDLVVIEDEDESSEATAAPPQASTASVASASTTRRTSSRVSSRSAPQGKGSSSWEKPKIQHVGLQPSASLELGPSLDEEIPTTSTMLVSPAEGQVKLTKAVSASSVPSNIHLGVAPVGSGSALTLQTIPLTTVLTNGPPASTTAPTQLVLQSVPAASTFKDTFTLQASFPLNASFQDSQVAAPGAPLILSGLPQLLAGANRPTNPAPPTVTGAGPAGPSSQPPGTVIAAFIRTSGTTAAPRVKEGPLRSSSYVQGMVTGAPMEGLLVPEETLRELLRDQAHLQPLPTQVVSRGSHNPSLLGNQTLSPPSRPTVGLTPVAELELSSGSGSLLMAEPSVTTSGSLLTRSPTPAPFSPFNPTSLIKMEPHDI
# Summary of the method: as §1
# [15] = biological target: T9, ELK4 (Homo sapiens, UniProt P28324-2 1-405); conditions: protein: recombinant; tags: N-terminal GST; dsDNA, one strand shown
# T9 sequence: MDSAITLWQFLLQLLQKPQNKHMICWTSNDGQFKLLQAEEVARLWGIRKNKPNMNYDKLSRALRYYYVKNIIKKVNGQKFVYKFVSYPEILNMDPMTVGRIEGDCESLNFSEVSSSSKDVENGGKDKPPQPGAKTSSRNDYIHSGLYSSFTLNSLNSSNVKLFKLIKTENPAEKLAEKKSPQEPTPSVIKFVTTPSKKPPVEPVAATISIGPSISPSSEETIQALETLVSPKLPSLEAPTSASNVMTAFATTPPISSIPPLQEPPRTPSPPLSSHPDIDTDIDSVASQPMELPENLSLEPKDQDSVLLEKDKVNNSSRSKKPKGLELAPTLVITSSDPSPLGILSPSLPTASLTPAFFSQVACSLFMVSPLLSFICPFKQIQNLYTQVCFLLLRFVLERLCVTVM
# Summary of the method: as §1
# [16] = biological target: T10, ETV2 (Homo sapiens, UniProt O00321 1-342); conditions: protein: recombinant; tags: N-terminal GST; dsDNA, one strand shown
# T10 sequence: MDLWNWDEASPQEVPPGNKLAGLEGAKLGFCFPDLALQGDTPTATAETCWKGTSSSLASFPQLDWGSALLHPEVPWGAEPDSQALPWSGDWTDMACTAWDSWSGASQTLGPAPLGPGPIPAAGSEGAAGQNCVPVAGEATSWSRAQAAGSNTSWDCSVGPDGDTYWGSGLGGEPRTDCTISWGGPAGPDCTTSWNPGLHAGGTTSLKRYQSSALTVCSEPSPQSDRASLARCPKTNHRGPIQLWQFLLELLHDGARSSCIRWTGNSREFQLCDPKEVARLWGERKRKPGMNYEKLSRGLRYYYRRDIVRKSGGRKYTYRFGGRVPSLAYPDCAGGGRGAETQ
# Summary of the method: as §1
# [17] = biological target: T11, ELF3 (Homo sapiens, UniProt P78545 1-371); conditions: protein: recombinant; tags: N-terminal GST; dsDNA, one strand shown
# T11 sequence: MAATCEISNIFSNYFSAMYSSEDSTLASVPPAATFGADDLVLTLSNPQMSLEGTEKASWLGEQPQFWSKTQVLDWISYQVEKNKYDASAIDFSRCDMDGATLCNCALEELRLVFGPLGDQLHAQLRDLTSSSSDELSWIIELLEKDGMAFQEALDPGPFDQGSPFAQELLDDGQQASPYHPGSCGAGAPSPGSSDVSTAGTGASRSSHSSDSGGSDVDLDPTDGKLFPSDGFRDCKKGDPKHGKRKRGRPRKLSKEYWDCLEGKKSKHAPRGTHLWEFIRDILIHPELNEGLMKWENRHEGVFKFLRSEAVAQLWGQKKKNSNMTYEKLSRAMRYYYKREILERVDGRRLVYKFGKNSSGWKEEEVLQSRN
# Summary of the method: as §1
# [18] = biological target: CRX (Homo sapiens, UniProt O43186 1-299); conditions: protein: recombinant; tags: N-terminal GST; dsDNA, one strand shown
# CRX, sequence (O43186 whole entry): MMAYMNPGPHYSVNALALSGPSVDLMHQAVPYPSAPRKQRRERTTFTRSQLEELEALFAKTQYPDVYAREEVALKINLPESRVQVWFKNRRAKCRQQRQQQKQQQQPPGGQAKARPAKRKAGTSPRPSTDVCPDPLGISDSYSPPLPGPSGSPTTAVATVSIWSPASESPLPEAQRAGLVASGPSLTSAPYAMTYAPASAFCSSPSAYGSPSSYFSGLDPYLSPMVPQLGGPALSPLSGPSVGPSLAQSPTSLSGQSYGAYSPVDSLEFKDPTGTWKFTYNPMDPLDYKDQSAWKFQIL
# Summary of the method: as §1
# [19] = biological target: ETV1 (Homo sapiens, UniProt P50549 1-477); conditions: protein: recombinant; tags: N-terminal GST; dsDNA, one strand shown
# ETV1, sequence (P50549 whole entry): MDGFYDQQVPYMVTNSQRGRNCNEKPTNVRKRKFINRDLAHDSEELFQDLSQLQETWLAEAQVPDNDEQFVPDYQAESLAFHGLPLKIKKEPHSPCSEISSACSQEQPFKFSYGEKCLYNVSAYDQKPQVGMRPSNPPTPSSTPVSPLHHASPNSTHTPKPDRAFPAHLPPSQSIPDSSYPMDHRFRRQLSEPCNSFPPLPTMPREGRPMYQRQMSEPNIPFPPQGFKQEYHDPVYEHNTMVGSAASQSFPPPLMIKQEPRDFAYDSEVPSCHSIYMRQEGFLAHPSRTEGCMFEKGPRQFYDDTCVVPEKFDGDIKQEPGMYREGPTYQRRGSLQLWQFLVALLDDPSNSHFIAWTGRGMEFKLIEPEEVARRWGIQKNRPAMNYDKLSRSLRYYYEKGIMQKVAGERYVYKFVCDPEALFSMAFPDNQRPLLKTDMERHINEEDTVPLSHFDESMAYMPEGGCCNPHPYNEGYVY
# Summary of the method: as §1
sequence,measurement,setting,value
TCCTGT,binding signal,[1],"1.8 fold enrichment (6-mer frequency, TF over GST control)"
same,binding signal,[2],"1.72 fold enrichment (6-mer frequency, TF over GST control)"
same,binding signal,[3],"1.69 fold enrichment (6-mer frequency, TF over GST control)"
same,binding signal,[4],"1.94 fold enrichment (6-mer frequency, TF over GST control)"
same,binding signal,[5],"1.71 fold enrichment (6-mer frequency, TF over GST control)"
same,binding signal,[6],"1.67 fold enrichment (6-mer frequency, TF over GST control)"
same,binding signal,[7],"1.99 fold enrichment (6-mer frequency, TF over GST control)"
same,binding signal,[8],"1.88 fold enrichment (6-mer frequency, TF over GST control)"
same,binding signal,[9],"1.88 fold enrichment (6-mer frequency, TF over GST control)"
same,binding signal,[10],"1.85 fold enrichment (6-mer frequency, TF over GST control)"
same,binding signal,[11],"2.04 fold enrichment (6-mer frequency, TF over GST control)"
same,binding signal,[12],"1.14 fold enrichment (6-mer frequency, TF over GST control)"
same,binding signal,[13],"1.87 fold enrichment (6-mer frequency, TF over GST control)"
same,binding signal,[14],"1.65 fold enrichment (6-mer frequency, TF over GST control)"
same,binding signal,[15],"1.56 fold enrichment (6-mer frequency, TF over GST control)"
same,binding signal,[16],"1.71 fold enrichment (6-mer frequency, TF over GST control)"
same,binding signal,[17],"1.78 fold enrichment (6-mer frequency, TF over GST control)"
same,binding signal,[18],"1.16 fold enrichment (6-mer frequency, TF over GST control)"
same,binding signal,[19],"1.89 fold enrichment (6-mer frequency, TF over GST control)"

# Source: publication PMC7862700, “An all-to-all approach to the identification of sequence-specific readers for epigenetic DNA modifications on cytosine”
